This is part of a sample that, as a whole, favours compounds with a hit. Of some 83,000 tested, about 20% had one in any assay.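 For each line, cells grew in 96-well plates with the test compound present at a single concentration for 48 hours.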 Unmarked numbers belong to inactive results. Activity calls are given as the source filed them. Rule for the calls: active = growth percent below 10; inactive = the rest.
What follows are compounds tested on SW-620 colon (assay: NCI-60 one-dose screen, 48 h (100 = growth as untreated, 0 = no growth, -100 = all killed)). Conditions: 10 µM unless noted.

SMILES | growth
O=C1C(c2ccccc2)=C(N2CCc3ccccc32)OC1(Cl)Cl | -28.8% (active)
CC(=O)c1nnn(-c2c(C(=O)n3nc(C)cc3C)sc(=S)n2-c2ccccc2)c1C | 112%
COC(=O)C1(C)CCC[C@]2(C)[C@H]3C[C@H]4C(C(C)C)=C[C@]3(CC[C@@H]12)[C@H]1[C@@H]4[C@@H](OC(=O)c2ccco2)CC[C@@H]1OC(=O)c1ccco1 (stereo partly specified) | 102%
CC(=O)N1C(=S)NC(=O)C1CC(C)C (stereo unspecified) | 102%
C#Cc1ccc(C(=O)NCc2ccc(/C=C/C(=O)c3nccn3C)cc2)cc1 | 10.5%
Cn1ccnc1C(=O)/C=C/c1ccc(NC(=O)c2ccc(F)cc2)cc1 | 14.8%
O=C(O)c1ccc(-n2cc(CNc3cccc(Cl)c3)c(-c3ccc(F)cc3)n2)cc1 | 110%
CCC1=Cc2cc(OC)ccc2OC12C=Cc1cc(OC)ccc1O2 (stereo unspecified) | 28.3%
CCO/C=N/C1=C(C#N)C(c2ccc(OC)cc2)c2sc3c(C)cccc3c2O1 (stereo unspecified) | 33.5%
COc1cccc(O)c1/C=C(/C)c1ccc2c(OC)cccc2[o+]1 | 96.7%
C#CCNC1CCC(c2csc(C#C)n2)=C1C (stereo unspecified) | 108%
CCO/C=N/C1=C(C#N)C(c2ccc(OC)cc2)c2sc3c(CC)cccc3c2O1 (stereo unspecified) | 35.3%
C=CCn1c(SCC(=O)Nc2ccc(C(=O)/C=C/c3ccc(Cl)cc3)cc2)nnc1-c1c[nH]c2ccccc12 | 88.3%
N#Cc1cccc(CN2CCC3=C(C2)C(=O)N(Cc2ccc(Cl)cc2)C2=NCCCN23)c1 | 36.1%
CCN(CC)c1cn(-c2ccc(S(N)(=O)=O)cc2)nn1 | 101%
CCCCCc1ccc(S(=O)(=O)Nc2cccc(-c3csc(NC(=O)CCCCCN4CCN(C)CC4)n3)c2)cc1 | -27.1% (active)
CCCCCc1ccc(S(=O)(=O)Nc2cc(-c3csc(NC(=O)CN4CCN(C)CC4)n3)ccc2OC)cc1 | -26.9% (active)
COc1ccccc1NCc1cccn1Cc1ccc(F)cc1 | 98.2%
CC(=O)c1cc(C(=O)c2ccc(Br)cc2)n2cc(C)cc(C)c12 | 103%
O=C1Nc2ccccc2/C1=C/c1ccc(COCC2CO2)n1-c1ccc(O)cc1 (stereo unspecified) | 96.2%
C/C(=N\O)[C@H]1C[C@]23CC[C@]4(C)[C@H](CC[C@@H]5[C@@]6(C)CC/C(=N/O)C(C)(C)[C@@H]6CC[C@]54C)[C@H]2[C@H](C)C1(C)OC3 | 99.9%
NC(N)=Nc1ccc(Oc2cccc(Oc3ccc(Cl)c(C(F)(F)F)c3)c2)cn1 | -76.7% (active)
COc1ccc([C@@H]2c3[nH]c4ccccc4c3C[C@H]3C(=O)N(C4CCN(CC5CCCCC5)CC4)CC(=O)N23)c(OC)c1 | 80.1%
COc1ccc(C2CC(c3ccc(Nc4nc(NCCO)nc(N5CCOCC5)n4)cc3)=Nc3c(N)nc(N)nc3N2)cc1 (stereo unspecified) | 101%
Cc1ccc2c(c1)Oc1nc(N)c(C#N)c(N)c1C2Sc1ccc(F)cc1 (stereo unspecified) | -63.6% (active)
O=C(CCn1c[n+](CC(=O)c2ccc(-c3ccccc3)cc2)c2ccccc21)Nc1cccc2cccnc12 | 65.2%
O=S(=O)(NCCNc1nccc(-n2cnc3ccccc32)n1)c1ccc(Cl)cc1 | 100%
O=C1CCCc2nc(Nc3ccc(S(=O)(=O)Nc4ccc([N+](=O)[O-])cc4)cc3)ncc21 | 102%

These compounds were tested on MCF7 breast in the same assay as above. Conditions: 10 µM unless noted.

SMILES | growth
Cc1nn(-c2ccccc2)c2ncnc(N/N=C/c3cccc(O)c3)c12 | 17.8%
C=C1CC[C@@H]2[C@]3(C)COC(c4ccccc4)O[C@@H]3CC[C@@]2(C)[C@@H]1C/C=C1/C(=O)OC[C@H]1O (stereo partly specified) | 46.1%
CN(C)CCNC(=O)c1ccc(-c2nc3ccc4[nH]ncc4c3c3c2CCC3)cc1 | 1.36% (active)
Fc1ccc(-c2cc3nc(C(Cl)Cl)nc(-c4ccc(F)cc4)n3n2)cc1 | 24.2%
C=C(C=O)[C@@H]1CC[C@]2(C)[C@H](C(=O)C=C3[C@H]4C[C@](C)(C(=O)OC)CC[C@]4(C)CC[C@]32C)[C@@]1(C)CCC#N | 2.5% (active)
CCc1ccc(SC2c3ccc(N(CC)CC)cc3Oc3nc(N)c(C#N)c(N)c32)cc1 (stereo unspecified) | -84.9% (active)
CCOC(=O)C1=NNC(c2ccc(Cl)cc2)C1C(=O)N1C(=S)NC(=O)C1CC(C)C (stereo unspecified) | 91.5%
C#CCn1cccc1CNc1ccc(OC)cc1 | -53.8% (active)
NC(N)=Nc1ccc(Oc2cccc(NC(N)=Nc3ccc(Br)cc3)c2)cn1 | 10.8%
CC1(C)CC[C@]2(CN)CC[C@]3(C)C(=CC[C@@H]4[C@@]5(C)CCCNC(C)(C)[C@@H]5CC[C@]43C)[C@H]2C1 | 85.7%
O=C1C(c2ccccc2)=C(N2CCc3ccccc32)OC1(Cl)Cl | 26.2%
CC(=O)c1nnn(-c2c(C(=O)n3nc(C)cc3C)sc(=S)n2-c2ccccc2)c1C | 89.2%
COC(=O)C1(C)CCC[C@]2(C)[C@H]3C[C@H]4C(C(C)C)=C[C@]3(CC[C@@H]12)[C@H]1[C@@H]4[C@@H](OC(=O)c2ccco2)CC[C@@H]1OC(=O)c1ccco1 (stereo partly specified) | 98.3%
CC(=O)N1C(=S)NC(=O)C1CC(C)C (stereo unspecified) | 97.7%
C#Cc1ccc(C(=O)NCc2ccc(/C=C/C(=O)c3nccn3C)cc2)cc1 | 12.2%
Cn1ccnc1C(=O)/C=C/c1ccc(NC(=O)c2ccc(F)cc2)cc1 | 18%
O=C(O)c1ccc(-n2cc(CNc3cccc(Cl)c3)c(-c3ccc(F)cc3)n2)cc1 | 70%
CCC1=Cc2cc(OC)ccc2OC12C=Cc1cc(OC)ccc1O2 (stereo unspecified) | 15.3%
CCO/C=N/C1=C(C#N)C(c2ccc(OC)cc2)c2sc3c(C)cccc3c2O1 (stereo unspecified) | 23.5%

SMILES | growth
COc1cccc(O)c1/C=C(/C)c1ccc2c(OC)cccc2[o+]1 | 93.8%
C#CCNC1CCC(c2csc(C#C)n2)=C1C (stereo unspecified) | 61.1%
CCO/C=N/C1=C(C#N)C(c2ccc(OC)cc2)c2sc3c(CC)cccc3c2O1 (stereo unspecified) | 24.6%
C=CCn1c(SCC(=O)Nc2ccc(C(=O)/C=C/c3ccc(Cl)cc3)cc2)nnc1-c1c[nH]c2ccccc12 | 9.26% (active)
N#Cc1cccc(CN2CCC3=C(C2)C(=O)N(Cc2ccc(Cl)cc2)C2=NCCCN23)c1 | 14.2%
CCN(CC)c1cn(-c2ccc(S(N)(=O)=O)cc2)nn1 | 97.5%
CCCCCc1ccc(S(=O)(=O)Nc2cccc(-c3csc(NC(=O)CCCCCN4CCN(C)CC4)n3)c2)cc1 | -1.18% (active)
CCCCCc1ccc(S(=O)(=O)Nc2cc(-c3csc(NC(=O)CN4CCN(C)CC4)n3)ccc2OC)cc1 | -63.8% (active)
COc1ccccc1NCc1cccn1Cc1ccc(F)cc1 | 93.1%
CC(=O)c1cc(C(=O)c2ccc(Br)cc2)n2cc(C)cc(C)c12 | 85.3%
O=C1Nc2ccccc2/C1=C/c1ccc(COCC2CO2)n1-c1ccc(O)cc1 (stereo unspecified) | 84.6%
C/C(=N\O)[C@H]1C[C@]23CC[C@]4(C)[C@H](CC[C@@H]5[C@@]6(C)CC/C(=N/O)C(C)(C)[C@@H]6CC[C@]54C)[C@H]2[C@H](C)C1(C)OC3 | 93.3%
NC(N)=Nc1ccc(Oc2cccc(Oc3ccc(Cl)c(C(F)(F)F)c3)c2)cn1 | -70.6% (active)
COc1ccc([C@@H]2c3[nH]c4ccccc4c3C[C@H]3C(=O)N(C4CCN(CC5CCCCC5)CC4)CC(=O)N23)c(OC)c1 | 42.6%
COc1ccc(C2CC(c3ccc(Nc4nc(NCCO)nc(N5CCOCC5)n4)cc3)=Nc3c(N)nc(N)nc3N2)cc1 (stereo unspecified) | 86.2%
Cc1ccc2c(c1)Oc1nc(N)c(C#N)c(N)c1C2Sc1ccc(F)cc1 (stereo unspecified) | -59.7% (active)
O=C(CCn1c[n+](CC(=O)c2ccc(-c3ccccc3)cc2)c2ccccc21)Nc1cccc2cccnc12 | 19.8%
O=S(=O)(NCCNc1nccc(-n2cnc3ccccc32)n1)c1ccc(Cl)cc1 | 87.9%
O=C1CCCc2nc(Nc3ccc(S(=O)(=O)Nc4ccc([N+](=O)[O-])cc4)cc3)ncc21 | 95.2%
